Test [1] deals with Plasmodium falciparum Sir2 (PF13_0152, Sir2A). The experiment in a line: pfSir2 binders on small-molecule microarrays, primary screen, biochemical, small-molecule microarray, 635 nm fluorescence (AID 1098).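 Note: score merges spot fluorescence intensity with its signal-to-noise ratio.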 Particulars: small-molecule microarray binding, fluorescence 635 nm; higher = more signal.
Test [2] can be described thus: small-molecule microarray binders of probe aDKK1, primary screen, biochemical, biotinylated probe, 635/667 nm fluorescence (AID 1099).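 Note: score merges 667nm spot fluorescence with signal to noise across triplicate slides; reference of the scale not given here.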 Particulars: higher = more signal.
Test [3] in a line: small-molecule microarray binders of probe aCHRDL2, primary screen, biochemical, biotinylated probe, 635/667 nm fluorescence (AID 1100). Conditions: higher = more signal.
The nature of test [4]: splicing luciferase reporter signal modulators, primary screen, spliceosome inhibition project, cell-based, HEK293, splice +/- reporter (AID 1101).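 Note: HEK293 cells carrying a splicing-competent luciferase reporter gene; test concentration not given here.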 Conditions: luminescence, 24 h, higher = more signal, called active from +8 up or from −8 down. (Reporter assays use an easily measured gene product as a stand-in for the process of interest.)
The target in test [5] is Fibroblast growth factor 10 (Homo sapiens) (UniProt O15520). Put plainly: FGF10 binders on small-molecule microarrays, primary screen, biochemical, small-molecule microarray, 635 nm fluorescence (AID 1102). Conditions: FGF10 binding, fluorescence 635 nm, higher = more signal.
In test [6] the test system is glycogen synthase kinase-3 (GSK3A per assay name; protocol says GSK3B). Put plainly: GSK3 binders on small-molecule microarrays, primary screen, biochemical, small-molecule microarray, 635 nm fluorescence, GSK3A (AID 1103). Note: the record names both GSK3A and GSK3B. Conditions: small-molecule microarray binding, fluorescence 635 nm; higher = more signal.
The target in test [7] is Epidermal growth factor receptor (Homo sapiens) (UniProt P00533). The experiment in a line: EGFR binders on small-molecule microarrays, primary screen, biochemical, small-molecule microarray, 635 nm fluorescence (AID 1104).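 Note: score merges 667 nm emission intensity with spot signal to noise over triplicate slides.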 Particulars: EGFR binding, higher = more signal.
Test [8] addresses Follistatin-related protein 3 (Homo sapiens) (UniProt O95633). The experiment in a line: FSTL3 binders on small-molecule microarrays, primary screen, biochemical, small-molecule microarray, 635 nm fluorescence (AID 1105).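 Note: score merges emission near 667 nm and signal to noise per printed spot across three slides.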 Particulars: FSTL3 binding, higher = more signal.
The target in test [9] is Dickkopf-related protein 1 (Homo sapiens) (UniProt O94907). The experiment in a line: DKK1 binders on small-molecule microarrays, primary screen, biochemical, small-molecule microarray, 635 nm fluorescence scan (AID 1106).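 Note: score merges emission near 667 nm with signal to noise over three replicate slides.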 Particulars: DKK1 binding, higher = more signal.
For test [10], the system named is Inhibin beta A chain (activin A). Put plainly: INHBA (activin A) binders on microarrays, primary screen, biochemical, small-molecule microarray, 635 nm fluorescence scan (AID 1107).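 Note: mouse activin A protein probed at 4.33 µg/mL on printed slides; score merges bound-protein fluorescence near 667 nm with spot signal-to-noise.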 Particulars: small-molecule microarray binding, higher = more signal.

Molecules are shown by their SMILES. Active and inactive are the calls of the source.

Chain of Epidermal growth factor receptor (Homo sapiens) (P00533 whole entry, looked up): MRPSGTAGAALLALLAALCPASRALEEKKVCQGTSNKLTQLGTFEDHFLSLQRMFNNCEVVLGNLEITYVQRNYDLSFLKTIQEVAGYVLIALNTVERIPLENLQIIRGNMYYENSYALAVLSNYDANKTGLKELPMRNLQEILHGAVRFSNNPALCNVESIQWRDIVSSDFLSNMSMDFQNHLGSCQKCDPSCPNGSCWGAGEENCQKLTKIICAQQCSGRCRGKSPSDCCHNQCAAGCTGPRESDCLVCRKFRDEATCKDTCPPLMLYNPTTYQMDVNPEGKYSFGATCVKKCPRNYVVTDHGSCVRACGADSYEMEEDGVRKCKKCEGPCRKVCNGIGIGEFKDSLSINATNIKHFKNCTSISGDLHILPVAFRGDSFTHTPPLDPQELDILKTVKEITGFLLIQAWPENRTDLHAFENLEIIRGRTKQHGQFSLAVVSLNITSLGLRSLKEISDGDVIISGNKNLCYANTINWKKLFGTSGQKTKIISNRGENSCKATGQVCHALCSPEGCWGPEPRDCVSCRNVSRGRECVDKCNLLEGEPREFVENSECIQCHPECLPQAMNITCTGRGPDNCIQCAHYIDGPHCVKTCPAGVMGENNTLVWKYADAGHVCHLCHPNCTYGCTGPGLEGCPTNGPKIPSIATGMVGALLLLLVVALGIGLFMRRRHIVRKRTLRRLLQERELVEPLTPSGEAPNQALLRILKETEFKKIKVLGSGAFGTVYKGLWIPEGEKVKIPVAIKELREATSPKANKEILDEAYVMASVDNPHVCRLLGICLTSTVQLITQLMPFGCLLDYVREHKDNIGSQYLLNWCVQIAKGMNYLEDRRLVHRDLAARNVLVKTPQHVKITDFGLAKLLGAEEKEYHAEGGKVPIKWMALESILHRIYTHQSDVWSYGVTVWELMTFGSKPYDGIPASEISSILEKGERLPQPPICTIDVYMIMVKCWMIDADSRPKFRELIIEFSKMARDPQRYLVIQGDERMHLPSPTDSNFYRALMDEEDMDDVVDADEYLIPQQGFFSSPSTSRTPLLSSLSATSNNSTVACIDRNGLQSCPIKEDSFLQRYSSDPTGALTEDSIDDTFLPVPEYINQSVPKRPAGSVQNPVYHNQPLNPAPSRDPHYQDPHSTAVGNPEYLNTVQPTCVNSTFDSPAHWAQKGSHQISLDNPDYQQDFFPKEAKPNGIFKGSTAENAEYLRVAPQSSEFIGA
Chain of Follistatin-related protein 3 (Homo sapiens) (O95633 whole entry, looked up): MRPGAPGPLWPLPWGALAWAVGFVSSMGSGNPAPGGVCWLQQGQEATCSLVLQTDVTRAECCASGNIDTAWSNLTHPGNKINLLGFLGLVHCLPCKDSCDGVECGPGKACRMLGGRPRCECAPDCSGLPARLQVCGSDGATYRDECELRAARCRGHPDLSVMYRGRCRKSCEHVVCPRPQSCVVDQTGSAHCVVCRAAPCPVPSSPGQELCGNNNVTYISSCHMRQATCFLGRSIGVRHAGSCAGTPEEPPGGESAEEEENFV
Chain of Dickkopf-related protein 1 (Homo sapiens) (O94907 whole entry, looked up): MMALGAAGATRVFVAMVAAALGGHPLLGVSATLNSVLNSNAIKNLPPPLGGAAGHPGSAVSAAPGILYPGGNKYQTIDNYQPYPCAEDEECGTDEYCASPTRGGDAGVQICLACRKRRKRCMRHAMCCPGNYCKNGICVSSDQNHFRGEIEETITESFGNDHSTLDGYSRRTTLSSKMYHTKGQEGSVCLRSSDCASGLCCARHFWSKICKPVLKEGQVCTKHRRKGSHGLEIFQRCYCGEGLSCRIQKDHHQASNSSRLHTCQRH
Chain of Fibroblast growth factor 10 (Homo sapiens) (O15520 whole entry, looked up): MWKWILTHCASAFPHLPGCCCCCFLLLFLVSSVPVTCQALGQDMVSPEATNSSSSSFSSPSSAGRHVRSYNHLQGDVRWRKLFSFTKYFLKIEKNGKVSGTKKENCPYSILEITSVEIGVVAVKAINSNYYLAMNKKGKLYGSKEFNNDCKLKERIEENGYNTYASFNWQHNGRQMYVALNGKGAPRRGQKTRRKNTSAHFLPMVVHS

On to `NC(=O)N1C(=O)C2C(C1=O)C1C=C(CCCO)C2C(C2CC2)N1Cc1cccc(OC(F)(F)F)c1` (stereo not given), for which the composite z-score in test [1] was 1.59; in test [2] it was -0.306; in test [3], -0.345; in test [5], 0.075; in test [6], -0.186; in [7], -0.595. The composite z-score in [8] is -0.494; in test [9], -0.0361; in test [10], 0.561. The z-score in test [4] was 0.0948 (inactive).
Take `CO[C@H]1O[C@H](CO)[C@@H](OC(=O)c2ccc(Br)cc2)[C@@H]2OC(=O)[C@H](Cc3ccccc3)C/C=C/C[C@@H](Cc3ccccc3)C(=O)O[C@@H]12`: the composite z-score in test [1] is 1.14; in test [2], -0.407; in test [3], 0.0962; in [5], 0.583; in [6] it was 0.186; in [7] it was 0.287. Besides, the composite z-score in test [8] came to 0.435; in [9], 0.214; in test [10], 1.24. For the same compound, in test [4], the z-score was -0.511 (inactive).
For the compound `C=C[C@H](C)[C@H](OC(=O)Nc1ccc(OC)cc1)c1ccc(OCCO)cc1`, the composite z-score in test [1] was 0.515; in test [2], -0.115; in test [3], 0.931; in test [5] it was -1.12; in test [6], -0.78; in [7], -2.13. Besides, the results for the composite z-score in [8], in test [9] and in test [10] were -0.844, -1.28 and -0.801, respectively. In [4], the z-score is -0.921 (inactive).
As for `COc1ccc(C#Cc2ccc3c(c2)[C@]2(C(=O)N3)[C@H](C(=O)N3CCCCCCC3)[C@H]3C(=O)O[C@H](c4ccccc4)[C@H](c4ccccc4)N3[C@@H]2c2ccc(O)cc2)cc1`, the composite z-score in test [1] came to 1.57; in [2], 1.36; in test [3] it was 0.696; in [5] it was 0.684; in test [6], 1.16; in test [7], 0.427. Besides, the results for the composite z-score in test [8], in test [9] and in test [10] were 1.2, 0.608 and 0.85, respectively. For the same compound, the z-score in test [4] is -0.547 (inactive).
For the compound `C=C(CCCC)C(=O)CC[C@H](OC(=O)c1ccccc1-c1ccccc1C(=O)O)c1ccccc1OCCO`, the composite z-score in test [1] is 0.855; in test [2], -0.475; in test [3], -0.336; in test [5], 0.271; in [6], -0.218; in test [7], -0.226. For the same compound, the composite z-score in [8] is -0.279; in [9], 0.145; in [10], 1.28. Also, the z-score in test [4] was 2.02 (inactive).
On to `CC(C)C[C@@H]1NC(=O)[C@@]23C(=O)N[C@@H](Cc4ccccc4)C2[C@H](C)[C@@]2(C)O[C@H]2C3/C=C/C/C=C\CNC(=O)[C@@H](C)NC1=O` (stereo not given in full), for which the composite z-score was 1.72 in test [1]; -0.416 in test [2]; -0.601 in test [3]; -0.052 in test [5]; -0.608 in [6]; 0.401 in test [7]. Further, the results for the composite z-score in test [8], in test [9] and in test [10] were 0.331, 0.431 and 1.27, respectively. Moreover, the z-score in test [4] was -1.34 (inactive).
Regarding `C=CC[C@H](OC(=O)Nc1ccc(SC)cc1)c1ccc(OCCO)cc1`, the composite z-score in test [1] is 0.392; in test [2] it was -0.164; in test [3], 0.799; in test [5] it was -0.163; in test [6] it was -0.989; in test [7], -0.634. Also, the composite z-score was -0.0191 in [8], -0.472 in test [9] and 0.138 in test [10]. In addition, in [4], the z-score was -1.69 (inactive).
In the case of `C=C[C@@H](OC)[C@H](OC(=O)Nc1ccc(SC)cc1)c1ccc(OCCO)cc1`, the composite z-score was found to be 1.4 in test [1]; 0.0622 in [2]; 0.527 in [3]; 0.887 in test [5]; 0.64 in [6]; 0.419 in [7]. Besides, the composite z-score in test [8] is 0.839; in test [9], 0.444; in test [10], 0.0469. The z-score in test [4] was 1.46 (inactive).
As to `NC(=O)[C@H]1[C@@H]2C(=O)O[C@@H](c3ccccc3)[C@@H](c3ccccc3)N2[C@@H](c2ccc(O)cc2)[C@]12C(=O)Nc1ccc(C#CC3=CCCCC3)cc12`, the composite z-score in test [1] is -0.165; in [2], -0.157; in [3] it was 0.724; in test [5], 0.0647; in [6], -0.229; in test [7], -0.433. Further, the values for the composite z-score in test [8], in test [9] and in test [10] were -0.0656, -0.0761 and 0.0756, respectively. The z-score in test [4] was -1.67 (inactive).
Turning to `C[C@]1(C(=O)NCC(F)(F)F)c2ccccc2C(=O)N(Cc2ccccc2)[C@H]1c1ccc(CO)cc1`, the composite z-score was 0.905 in [1]; -0.0306 in test [2]; 0.543 in test [3]; -1.63 in test [5]; -1.8 in [6]; -1.3 in [7]. Further, the composite z-score in test [8] is -1.47; in test [9], -1.71; in test [10] it was -0.264. Also, the z-score in test [4] is 0.0226 (inactive).
As for `Cc1ccccc1C(O)C1C=CC2C(=O)NC(=O)C2N1Nc1ccc(Cl)cc1Cl` (stereo not given), the composite z-score in [1] was 1.21; in test [2], 0.629; in test [3], 0.751; in test [5] it was 0.904; in test [6] it was 0.332; in test [7] it was 0.207. Also, the composite z-score worked out at 0.511 in [8], 0.0925 in test [9] and 1.18 in test [10]. For the same compound, the z-score in test [4] is 0.812 (inactive).
For `O=C1C2C=CC(C(O)c3cc(C(F)(F)F)cc(C(F)(F)F)c3)N(Nc3ccccc3F)C2C(=O)N1c1ccccc1` (stereo not given), the composite z-score was 0.99 in [1]; 1.09 in test [2]; 1.03 in test [3]; 0.223 in test [5]; 0.708 in [6]; -0.855 in test [7]. The composite z-score is -0.19 in test [8], -0.795 in test [9] and 0.37 in test [10]. For the same compound, in test [4], the z-score was 0.537 (inactive).
For the compound `CC(C)(C)OC(=O)CC[C@]12N=C(c3ccc(OCCCO)cc3)O[C@H]1c1ccccc1N(Cc1ccccc1)C2=O`, the composite z-score was 0.907 in test [1]; 0.492 in test [2]; 0.462 in [3]; 1.18 in test [5]; 1.26 in [6]; -0.0167 in [7]. The composite z-score in test [8] was determined as 0.483; in [9] it was 0.168; in test [10], 0.777. The z-score in test [4] was -0.601 (inactive).
For the compound `CN1C(=O)C2C(C1=O)C1C=C(CCCO)C2C(c2cccs2)N1Cc1cc2c(cc1Br)OCO2` (stereo not given), the composite z-score in [1] worked out at 0.989; in [2], 0.738; in test [3], 0.377; in test [5], 0.922; in [6], 1.34; in test [7], 0.424. The composite z-score amounted to 1.49 in [8], 0.373 in [9] and 1.51 in [10]. For the same compound, the z-score in test [4] is -0.139 (inactive).
`COc1cc(NN2C(C(O)C3CCCCC3)C=CC3C(=O)N(C)C(=O)C32)cc(OC)c1OC` (stereo not given): the composite z-score in test [1] worked out at 1.04; in test [2] it was 1.05; in test [3], 1.1; in test [5] it was 0.144; in test [6], 1.17; in test [7] it was 0.203. Besides, the composite z-score was 1.06 in test [8], -1.47 in test [9] and 0.823 in test [10]. In addition, in [4], the z-score is 1.1 (inactive).
Consider `CN(C)CCCNC(=O)[C@@H]1c2ccccc2C(=O)N(C2CCCCC2)[C@H]1c1ccc(CO)cc1`, for which the composite z-score came out at 1.37 in test [1]; 0.229 in [2]; 0.11 in test [3]; 1.43 in [5]; 1.32 in test [6]; 0.758 in test [7]. In addition, the composite z-score in [8] was 1.53; in [9], 1.15; in [10] it was 0.106. The z-score in [4] is 1.39 (inactive).
For the compound `O=C(CS)NCCCCCNC(=O)[C@@H]1C[C@@H]2C(=O)N[C@@H](Cc3ccccc3)C(=O)N2[C@@H]1c1cccc(OCCO)c1`, the composite z-score in test [1] is 1.74; in test [2], 0.0021; in test [3], 0.0402; in test [5] it was 1.17; in test [6], 1.32; in test [7] it was 0.526. The composite z-score in test [8] was 0.988; in test [9] it was 1.25; in test [10], -0.678. Further, the z-score in test [4] was -0.345 (inactive).

(Values after PubChem BioAssay.)
